Measured values published in PubChem BioAssay (NCI).
This is part of a sample that, as a whole, favours compounds with a hit. Of some 83,000 tested, about 20% had one in any assay.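 Each cell line was grown in a 96-well plate and treated with one concentration of compound for 48 hours. Values below 10 were considered active.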 Unmarked numbers belong to inactive results. Activity calls are given as the source filed them.

Assays:
Assay in all cases: NCI-60 one-dose screen, 48 h (100 = growth as untreated, 0 = no growth, -100 = all killed)
Conditions in all cases: 10 µM unless noted
EKVX NSCLC = system: EKVX NSCLC
SN12C renal = system: SN12C renal
UO-31 renal = system: UO-31 renal
TK-10 renal = system: TK-10 renal
ACHN renal = system: ACHN renal
CAKI-1 renal = system: CAKI-1 renal
A498 renal = system: A498 renal
CCRF-CEM leukemia = system: CCRF-CEM leukemia
MOLT-4 leukemia = system: MOLT-4 leukemia
SR leukemia = system: SR leukemia

SMILES | growth (EKVX NSCLC) | growth (SN12C renal) | growth (UO-31 renal) | growth (TK-10 renal) | growth (ACHN renal) | growth (CAKI-1 renal) | growth (A498 renal) | growth (CCRF-CEM leukemia) | growth (MOLT-4 leukemia) | growth (SR leukemia)
COc1cc(/C=C/C(=O)c2c(C)nc3ccccc3c2/C=C/c2ccccc2)cc(OC)c1OC | 26.9% | 11.1% | 27.4% | 10.1% | -27.4% (active) | 30.8% | 40.6% | 4.76% (active) | -0.744% (active) | 
O=C(CCN1C(=O)c2ccccc2C1=O)Nc1ccc(Cl)cc1 | 88.2% | 75.3% | 50.1% | 93.1% | 82.2% | 68.4% | 103% | 43.3% | 42% | 
O=C(Nc1ccc(I)cc1F)c1cc(Br)ccc1O | 6.95% (active) | 3.31% (active) | 8.84% (active) | 1.98% (active) | 4.42% (active) | -18.9% (active) | -62.1% (active) | 7.25% (active) | -12.2% (active) | 
CC[C@]1(O)C[C@@H]2CN(CCc3c([nH]c4ccccc34)[C@@](C(=O)OC)(c3cc4c(cc3OC)N(C)[C@H]3[C@@](O)(C(=O)OC)[C@H](OC(C)=O)[C@]5(CC)C=CCN6CC[C@]43[C@@H]65)C2)C1 | 38.8% | 27% | 41.6% | 45.5% | 30.1% | 4.83% (active) | -12.5% (active) | 13.8% | 26.5% | 
O=C1NC(=O)C(=Cc2cn(Cc3cn(Cc4ccc(Cl)cc4Cl)nn3)c3ccccc23)C(=O)N1 | 104% | 90.4% | 63.9% | 68.8% | 102% | 56.3% | 38.3% | 76.4% | 84.6% | 
COc1cc(/C=C2\CN(S(=O)(=O)c3ccccc3)C/C(=C\c3cc(CN4CCCC4)c(O)c(OC)c3)C2=O)cc(CN2CCCC2)c1O | 24.7% | -25.8% (active) | 34.7% | 26.8% | 12.1% | 75.3% | 8.57% (active) | 7.45% (active) | 1.22% (active) | 
O=C1/C(=C/c2ccc(O)cc2)COc2ccc(O)cc21 | 106% | 96.7% | 87.5% | 115% | 96.5% | 103% | 103% | 76.7% | 93.7% | 33%
CC1=CCC(OC(=O)C(C)(C)CCC(O)(C(=O)OC2(C(C)C)CCC3(C)OC3C2)C(C)C)(C(C)C)CC1 (stereo not given) | -63% (active) | -43.8% (active) | -99.2% (active) | -99.2% (active) | -94.8% (active) | -100% (active) | -83.1% (active) | -19.2% (active) | -30.3% (active) | 11.3%
O=Cc1cc2ccccc2nc1Nc1nccs1 | 98.5% | 45.5% | 31.2% | 101% | 31.5% | 79.5% | 81.9% | 46.7% | 23.4% | 33.9%
CN1CCN(Cc2ccc(C(=O)Nc3cncc(C#Cc4cnc5cccnn45)c3)cc2C(F)(F)F)CC1 | 75% | 48.1% | 21.5% | 82.8% | 25.6% | 13.9% | 11.3% | 32.6% | 13.6% | 
O=C(c1ccccc1)N(CCc1ccc(Cl)cc1)C(=S)N(C(=O)c1ccccc1)c1ccccc1 | 102% | 100% | 81.7% | 97.4% | 110% | 96.9% | 92.3% | 8.54% (active) | 28.7% | 
O=c1oc2ccc(Br)cc2c(=O)n1-c1ccc(F)cc1F | 39% | 6.17% (active) | 3.24% (active) | 11.6% | 4.95% (active) | -16.6% (active) | -39% (active) | 14.1% | 17.5% | 
O=c1oc2ccc(F)cc2c(=O)n1-c1ccc(Cl)cc1F | 9.11% (active) | 1.59% (active) | 1.41% (active) | 5.92% (active) | 1.55% (active) | -21.5% (active) | -51% (active) | 12.7% | -5.46% (active) | 
O=c1c2cc(F)cc(Cl)c2sc2c(Cl)nc3ccccc3c12 | 97.9% | 76.8% | 72.6% | 151% | 95.3% | 90.7% | 103% | 86.9% | 103% | 
CC1=C(C(=O)OCC2CCN(C(=O)OC(C)(C)C)CC2)[C@H](c2cccc(C#N)c2)C2=C(CC(C)(C)CC2=O)N1 | 62.6% | 52.9% | 57.8% | 69.7% | 35.4% | 52.4% | 68.3% | 40.5% | 25.3% | 
O=C1CCC(N2C(=O)c3cccc(NCCCCCCOc4ccc(Nc5nccc(Nc6ccccc6)n5)cc4)c3C2=O)C(=O)N1 (stereo not given) | 77.3% | 79% | 77.8% | 108% | 74.8% | 63.8% | 74.6% | 66.1% | 55.2% | 68.5%
O=C1c2cc(I)ccc2Oc2cc([N+](=O)[O-])ccc2N1c1ccc(Cl)cc1F | 93.5% | 90.8% | 63.6% | 120% | 90.3% | 63.9% | 91.4% | 76.8% | 56.6% | 
COc1ccc(S(=O)(=O)N(Cc2ccc3c(n2)C=CC(C)(C)O3)C2CCC2)cc1OC | -22.5% (active) | 6.9% (active) | -10.2% (active) | -8.7% (active) | 13.4% | -28.2% (active) | -25.4% (active) | -19% (active) | -14.3% (active) | -40% (active)
COc1ccc(/C(C#N)=C/c2nc3c(N4CCOCC4)nc(Cl)nc3n2C)cc1OC | 20.1% | 11.2% | -92.9% (active) | -21.1% (active) | -51.3% (active) | -14.2% (active) | -27.8% (active) | 11.8% | 2.05% (active) | 
C#CCn1cc(C=C2C(=O)N(C)C(=O)N(C)C2=O)c2cc(Cl)ccc21 | 98.1% | 101% | 80.1% | 106% | 99.4% | 91.7% | 70% | 105% | 105% | 
COc1ccc(-c2nocc2-c2cccs2)cc1 | 91.6% | 103% | 88.2% | 104% | 103% | 89.8% | 107% | 105% | 108% | 128%
O=S1(=O)N(Cc2ccccc2)[C@@H](Cc2ccccc2)[C@H](O)[C@H](O)[C@H](Cc2ccccc2)N1Cc1ccccc1 | -1.3% (active) | 5.15% (active) | 0% (active) | 60.4% | -7.05% (active) | -19.1% (active) | 18.5% | 7.73% (active) | 5.65% (active) | 4.45% (active)
CC(C)CCOc1ccc(-c2n[nH]c(C(F)(F)F)c2-c2cncc(C#N)c2)c(O)c1 | 3.52% (active) | 3.81% (active) | 3.89% (active) | 11.4% | 8.84% (active) | 9.47% (active) | -25.5% (active) | 6.67% (active) | 23% | 33.7%
NCCNc1nc2ccccc2c2c(=O)c3cc(F)cc(Cl)c3sc12 | -68.5% (active) | -83.7% (active) | -93.7% (active) | -30.6% (active) | -94.7% (active) | -96.3% (active) | 46.9% | -28.1% (active) | 29.1% | -27.7% (active)
O=c1c2cc(F)ccc2sc2c(NCCN3CCCC3)nc3ccccc3c12 | 66.2% | 70.4% | 45.3% | 64.8% | 35.6% | 62.8% | 26% | 33.5% | 5.14% (active) | 16.7%
O=C1C(Cl)=C(NCc2ccco2)C(=O)c2ccccc21 | 110% | 90.1% | 97.3% | 110% | 93.8% | 93.9% | 89.8% | 24.4% | 91.1% | 63.9%
